Test results taken from ChEMBL document CHEMBL1961873, “Compounds: GSK PKIS; Assays: Nanosyn kinase panel” (2012).
Where “and” joins values, the source holds several entries; their conditions need not be identical. Equal values may be shown once.

Experiments:
[1] = molecular target: T1, Serine/threonine-protein kinase D2 (Homo sapiens) (UniProt Q9BZL6); details: at 1 µM;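 note: mean value of PRKD2 inhibition, from the GSK PKIS screening panel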
T1 sequence (whole entry): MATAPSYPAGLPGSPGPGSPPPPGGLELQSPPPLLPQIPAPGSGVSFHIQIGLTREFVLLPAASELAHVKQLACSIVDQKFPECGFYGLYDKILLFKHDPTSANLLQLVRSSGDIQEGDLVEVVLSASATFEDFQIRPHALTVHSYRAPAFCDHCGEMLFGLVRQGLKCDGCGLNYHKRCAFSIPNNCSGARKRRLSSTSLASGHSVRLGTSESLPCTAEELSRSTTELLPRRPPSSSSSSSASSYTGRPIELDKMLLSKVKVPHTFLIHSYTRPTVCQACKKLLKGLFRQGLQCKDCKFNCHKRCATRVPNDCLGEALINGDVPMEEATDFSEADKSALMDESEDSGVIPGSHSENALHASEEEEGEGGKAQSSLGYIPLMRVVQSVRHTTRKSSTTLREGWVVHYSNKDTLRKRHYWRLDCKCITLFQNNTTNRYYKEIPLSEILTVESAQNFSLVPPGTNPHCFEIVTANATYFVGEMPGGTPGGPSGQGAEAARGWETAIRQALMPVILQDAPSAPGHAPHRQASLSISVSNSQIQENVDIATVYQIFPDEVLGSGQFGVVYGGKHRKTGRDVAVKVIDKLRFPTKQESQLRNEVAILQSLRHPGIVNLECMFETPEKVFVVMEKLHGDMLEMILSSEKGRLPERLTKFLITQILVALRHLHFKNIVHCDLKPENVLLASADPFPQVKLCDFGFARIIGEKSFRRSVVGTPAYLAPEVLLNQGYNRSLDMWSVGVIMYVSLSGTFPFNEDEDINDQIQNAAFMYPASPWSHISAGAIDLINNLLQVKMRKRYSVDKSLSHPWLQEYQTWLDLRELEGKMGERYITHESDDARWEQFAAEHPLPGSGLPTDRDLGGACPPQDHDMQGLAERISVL

[2] = molecular target: T2, Serine/threonine-protein kinase D3 (Homo sapiens) (UniProt O94806); details: at 0.1 µM
T2 sequence (whole entry): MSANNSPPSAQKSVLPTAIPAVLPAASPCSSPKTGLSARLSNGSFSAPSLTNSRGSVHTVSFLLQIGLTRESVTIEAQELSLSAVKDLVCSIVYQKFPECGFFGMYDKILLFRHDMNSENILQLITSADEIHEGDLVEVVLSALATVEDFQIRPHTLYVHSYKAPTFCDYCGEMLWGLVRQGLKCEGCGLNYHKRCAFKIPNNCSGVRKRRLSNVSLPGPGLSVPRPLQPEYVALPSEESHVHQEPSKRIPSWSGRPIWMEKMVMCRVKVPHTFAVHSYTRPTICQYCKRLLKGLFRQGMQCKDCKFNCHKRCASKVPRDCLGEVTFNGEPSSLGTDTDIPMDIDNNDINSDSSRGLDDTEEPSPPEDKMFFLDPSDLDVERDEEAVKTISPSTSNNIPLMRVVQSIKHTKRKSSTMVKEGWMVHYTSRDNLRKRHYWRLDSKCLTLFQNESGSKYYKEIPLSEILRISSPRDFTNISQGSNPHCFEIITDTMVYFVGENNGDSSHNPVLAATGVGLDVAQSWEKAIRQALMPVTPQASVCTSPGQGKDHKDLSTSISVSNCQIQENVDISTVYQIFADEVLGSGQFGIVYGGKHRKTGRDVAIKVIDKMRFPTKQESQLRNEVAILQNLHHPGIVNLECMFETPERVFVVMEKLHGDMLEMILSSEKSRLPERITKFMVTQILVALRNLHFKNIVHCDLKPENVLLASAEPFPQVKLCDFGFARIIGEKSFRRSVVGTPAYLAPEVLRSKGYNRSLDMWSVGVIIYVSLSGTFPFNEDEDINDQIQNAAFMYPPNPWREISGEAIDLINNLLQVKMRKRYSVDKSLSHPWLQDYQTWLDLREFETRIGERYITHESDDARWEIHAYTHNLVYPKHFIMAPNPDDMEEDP

[3] = molecular target: T2, Serine/threonine-protein kinase D3 (Homo sapiens); details: at 1 µM
[4] = molecular target: T3, cGMP-dependent protein kinase 1 (Homo sapiens) (UniProt Q13976); details: at 0.1 µM
T3 sequence (whole entry): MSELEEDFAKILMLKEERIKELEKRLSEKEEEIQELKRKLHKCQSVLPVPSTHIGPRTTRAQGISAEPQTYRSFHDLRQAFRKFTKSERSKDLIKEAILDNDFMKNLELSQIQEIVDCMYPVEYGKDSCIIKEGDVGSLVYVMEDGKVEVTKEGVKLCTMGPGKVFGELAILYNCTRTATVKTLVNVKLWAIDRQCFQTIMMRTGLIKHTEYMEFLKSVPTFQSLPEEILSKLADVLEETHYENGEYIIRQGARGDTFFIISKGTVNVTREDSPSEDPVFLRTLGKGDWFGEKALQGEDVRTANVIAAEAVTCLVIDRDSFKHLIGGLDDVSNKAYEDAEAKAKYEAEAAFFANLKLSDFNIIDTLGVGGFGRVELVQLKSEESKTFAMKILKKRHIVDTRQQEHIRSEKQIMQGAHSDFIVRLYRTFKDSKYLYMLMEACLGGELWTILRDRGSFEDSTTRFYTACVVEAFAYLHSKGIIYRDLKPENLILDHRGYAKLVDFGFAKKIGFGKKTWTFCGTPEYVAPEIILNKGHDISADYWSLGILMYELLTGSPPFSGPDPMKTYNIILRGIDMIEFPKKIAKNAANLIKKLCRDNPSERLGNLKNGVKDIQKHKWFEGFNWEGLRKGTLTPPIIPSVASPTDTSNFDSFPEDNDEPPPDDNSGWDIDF

[5] = molecular target: T3, cGMP-dependent protein kinase 1 (Homo sapiens); details: at 1 µM
[6] = molecular target: T4, cGMP-dependent protein kinase 2 (Homo sapiens) (UniProt Q13237); details: at 0.1 µM
T4 sequence (whole entry): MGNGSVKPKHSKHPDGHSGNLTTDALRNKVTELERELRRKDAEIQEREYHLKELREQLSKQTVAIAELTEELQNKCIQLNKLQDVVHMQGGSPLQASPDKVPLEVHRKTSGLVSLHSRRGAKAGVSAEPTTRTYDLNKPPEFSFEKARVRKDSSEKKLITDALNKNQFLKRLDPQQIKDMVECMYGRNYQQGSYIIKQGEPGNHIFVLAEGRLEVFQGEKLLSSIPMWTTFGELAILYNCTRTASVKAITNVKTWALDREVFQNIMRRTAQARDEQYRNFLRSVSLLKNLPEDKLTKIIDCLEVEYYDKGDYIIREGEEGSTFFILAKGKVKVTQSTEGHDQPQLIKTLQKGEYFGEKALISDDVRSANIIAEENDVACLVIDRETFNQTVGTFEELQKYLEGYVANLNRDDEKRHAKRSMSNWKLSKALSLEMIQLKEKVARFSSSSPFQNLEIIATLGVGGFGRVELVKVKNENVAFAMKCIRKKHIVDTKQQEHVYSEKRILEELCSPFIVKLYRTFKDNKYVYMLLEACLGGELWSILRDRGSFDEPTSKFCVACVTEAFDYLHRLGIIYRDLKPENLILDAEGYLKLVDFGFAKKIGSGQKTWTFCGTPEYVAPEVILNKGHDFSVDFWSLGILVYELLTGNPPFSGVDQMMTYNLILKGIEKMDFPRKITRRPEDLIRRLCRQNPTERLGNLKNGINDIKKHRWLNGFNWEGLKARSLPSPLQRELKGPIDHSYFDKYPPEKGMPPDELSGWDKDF

[7] = molecular target: T4, cGMP-dependent protein kinase 2 (Homo sapiens); details: at 1 µM
[8] = molecular target: T5, cAMP-dependent protein kinase catalytic subunit PRKX (Homo sapiens) (UniProt P51817); details: at 0.1 µM
T5 sequence (whole entry): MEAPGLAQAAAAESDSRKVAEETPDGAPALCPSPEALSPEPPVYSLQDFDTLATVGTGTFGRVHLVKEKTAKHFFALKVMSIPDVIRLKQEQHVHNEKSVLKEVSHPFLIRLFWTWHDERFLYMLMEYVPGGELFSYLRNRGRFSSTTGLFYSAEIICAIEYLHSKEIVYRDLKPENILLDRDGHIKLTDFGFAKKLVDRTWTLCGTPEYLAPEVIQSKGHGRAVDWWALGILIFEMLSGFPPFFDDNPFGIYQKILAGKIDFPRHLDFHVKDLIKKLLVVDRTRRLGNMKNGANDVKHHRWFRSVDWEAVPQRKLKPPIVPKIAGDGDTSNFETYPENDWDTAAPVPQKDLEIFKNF

[9] = molecular target: T5, cAMP-dependent protein kinase catalytic subunit PRKX (Homo sapiens); details: at 1 µM
[10] = molecular target: Rho-associated protein kinase 1 (Homo sapiens) (UniProt Q13464); details: at 0.1 µM;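 note: values are mean percent inhibition of ROCK1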
Sequence of Rho-associated protein kinase 1 (Homo sapiens) (Q13464 2-1354 limits assumed): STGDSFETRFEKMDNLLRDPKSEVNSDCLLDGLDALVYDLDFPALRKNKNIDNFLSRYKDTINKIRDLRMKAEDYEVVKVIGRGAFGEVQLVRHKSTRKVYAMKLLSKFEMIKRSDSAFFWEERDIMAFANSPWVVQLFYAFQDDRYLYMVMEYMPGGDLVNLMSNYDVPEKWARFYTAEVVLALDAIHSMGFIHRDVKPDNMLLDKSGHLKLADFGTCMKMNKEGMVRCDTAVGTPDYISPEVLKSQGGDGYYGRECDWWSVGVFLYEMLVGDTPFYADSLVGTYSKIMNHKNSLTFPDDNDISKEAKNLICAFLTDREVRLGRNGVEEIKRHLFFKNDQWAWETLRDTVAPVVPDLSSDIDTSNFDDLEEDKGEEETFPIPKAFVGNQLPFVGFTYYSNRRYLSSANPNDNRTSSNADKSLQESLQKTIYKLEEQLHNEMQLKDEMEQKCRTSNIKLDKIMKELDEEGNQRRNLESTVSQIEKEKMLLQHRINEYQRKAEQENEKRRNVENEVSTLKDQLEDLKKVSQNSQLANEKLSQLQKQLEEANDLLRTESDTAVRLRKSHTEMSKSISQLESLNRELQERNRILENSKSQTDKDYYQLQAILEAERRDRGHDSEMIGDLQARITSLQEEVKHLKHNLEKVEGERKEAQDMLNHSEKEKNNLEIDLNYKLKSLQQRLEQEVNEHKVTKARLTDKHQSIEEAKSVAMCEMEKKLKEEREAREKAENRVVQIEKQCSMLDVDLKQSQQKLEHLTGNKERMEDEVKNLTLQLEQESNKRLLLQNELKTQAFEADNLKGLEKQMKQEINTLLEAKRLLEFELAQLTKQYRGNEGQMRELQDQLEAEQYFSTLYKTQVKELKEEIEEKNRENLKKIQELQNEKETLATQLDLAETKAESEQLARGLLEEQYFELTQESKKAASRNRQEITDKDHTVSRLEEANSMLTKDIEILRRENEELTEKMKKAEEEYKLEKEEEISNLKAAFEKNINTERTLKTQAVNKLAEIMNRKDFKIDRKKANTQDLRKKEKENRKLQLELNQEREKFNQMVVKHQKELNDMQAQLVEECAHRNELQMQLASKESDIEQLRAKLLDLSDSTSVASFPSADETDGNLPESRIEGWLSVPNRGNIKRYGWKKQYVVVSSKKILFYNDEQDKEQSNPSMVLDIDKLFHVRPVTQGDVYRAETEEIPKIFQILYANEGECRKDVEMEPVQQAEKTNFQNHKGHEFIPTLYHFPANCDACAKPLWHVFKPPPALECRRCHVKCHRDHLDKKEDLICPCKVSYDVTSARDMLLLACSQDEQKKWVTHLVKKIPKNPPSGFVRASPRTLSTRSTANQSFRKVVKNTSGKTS

| SMILES | inhibition [1] | inhibition [2] | inhibition [3] | inhibition [4] | inhibition [5] | inhibition [6] | inhibition [7] | inhibition [8] | inhibition [9] | inhibition [10] |
| --- | --- | --- | --- | --- | --- | --- | --- | --- | --- | --- |
| CC(C)c1ccc(-c2cc(-c3c[nH]nc3-c3ccccn3)ccn2)cc1 | 10.9% | 1.32% | 5.01% | 2.03% | 2.34% | -0.11% | 2.04% | -0.13% | -0.45% | 0.38% |
| COc1ccccc1-c1cc(/C=C2\C(=O)Nc3ncc(Br)cc32)cc(Br)c1O | 6.48% | 5.02% | 6.21% | 2.01% | 5.3% | 1.73% | 5.97% | 0.16% | 0.16% | 0.21% |
| O=C(Nc1n[nH]c2nnc(-c3cccnc3)cc12)C1CC1 | 0.68% | -0.7% | 0.02% | -0.91% | 0.14% | 1.31% | 7.32% | -0.34% | -0.33% | -0.21% |
| COc1cc(Nc2ncc(-c3ccccc3)o2)cc(OC)c1 | 1.86% | 5.05% | 4.51% | 1.76% | 1.96% | 1.74% | 2.19% | 0.91% | 4.53% | 2.5% |
| CS(=O)(=O)CCNCc1ccc(-c2ccc3ncnc(Nc4ccc(OCc5cccc(C(F)(F)F)c5)cc4)c3c2)o1 | 4.34% | 5.01% | 5.61% | 3.52% | 4.77% | 2.31% | 6.67% | 2.61% | 1.41% | 2.09% |
| O=C(O[C@H]1CN[C@H](C#Cc2cc3ncnc(Nc4ccc5c(ccn5Cc5cc(F)ccc5F)c4)c3s2)C1)N1CCOCC1 | 5.35% | 5.21% | 6.35% | 2.6% | 3.55% | 2.56% | 3.72% | 2.19% | 2.67% | 0.77% |
| CCn1c(-c2nonc2N)nc2cncc(C(=O)NCCNC)c21 | 5.38% | 5.66% | 6.85% | 36.2% | 70% | 61.7% | 73.8% | 18.4% | 63.9% | 71.8% |
| CC1=C(C(=O)Nc2ccc3[nH]ncc3c2)C(c2ccc(F)cc2)N=C(c2ccc(C(F)(F)F)nc2)N1 (stereo not given) | 2.33% | 3.1% | 2.8% | 7.52% | 42.2% | 4.96% | 31.1% | 3.93% | 23.6% | 31.3% |
| c1ccc(-c2n[nH]cc2-c2ccnc(-c3ccc(OCCn4ccnc4)cc3)c2)nc1 | 64.3% | 7.07% | 47.7% | 0.59% | 4.08% | 1.04% | 2.63% | 2.32% | 7.66% | 4.13% |
| CC1=C(C(=O)Nc2ccc3[nH]nc(C)c3c2)C(c2ccc(C(F)(F)F)cc2)CC(=O)N1 (stereo not given) | 4.33% | 3.46% | 9.27% | 3.93% | 18.2% | 5.55% | 40.2% | 7.3% | 47% | 67.8% |
| COc1cc(N2CCN(C(C)C)CC2)ccc1Nc1nc(Nc2cccc(F)c2C(=O)O)c2cc[nH]c2n1 | 4.66% | 4.61% | 4.8% | 1.6% | 5.7% | 1.77% | 3.84% | 1.23% | 2.86% | 0.41% |
| COc1cccc(Nc2nccc(-c3cnn4ncccc34)n2)c1 | 37.4% | 4.36% | 41.4% | 5.54% | 37.6% | 1.94% | 14.5% | -0.56% | -0.01% | -0.95% |
| CNC(=O)c1ncccc1Nc1nc(Nc2cc3c(cc2OC)CCCN3C(=O)CN(C)C)nc2[nH]ccc12 | 41.6% | 9.65% | 55.3% | 1.9% | 7.42% | 3.34% | 5.86% | 1.64% | 1.14% | 1.58% |
| Fc1ccc(Nc2nccc(-c3c(-c4ccc(C(F)(F)F)cc4)nn4ncccc34)n2)cc1F | 3.98% | 5.05% | 4.35% | 2.4% | 3.28% | 0.92% | 2.82% | 0.62% | -1.3% | 0.45% |
| CN1CCN(Cc2ccc(-c3cc4ncnc(Nc5ccc(OCc6cccc(F)c6)c(Cl)c5)c4s3)o2)CC1 | 4.28% and 7.23% | 2.56% and 5.35% | 4.4% and 6.3% | 2.05% and 4.47% | 1.78% and 7.9% | 0.82% and 2.4% | 0.79% and 5.44% | 1.82% and 3.39% | 1.45% and 5.71% | 1.65% and 1.83% |
| Cc1nnc(-c2cccc(-c3ccc(C(=O)NCC4CC4)cc3)c2)o1 | 7.93% | 6.14% | 7.35% | 3.58% | 5.43% | 3.23% | 3.44% | 3.54% | 4.63% | 0.97% |
